Consider 14 molecules from PubChem BioAssay (Tox21).

Test [1] can be described thus: A CellTox Green Cytotoxicity Assay to monitor cytotoxicity in HEK293 cells - 40 hour (AID 1224871). Further: nearly all actives have a fitted effect of over 45% in size. Further: potency means the concentration at half of the fitted maximal effect. In a few lines:
(§1)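 Real-time, in one plate: 600 HEK293 cells/well with dead-cell DNA dye, pinned compound after 5 h, 37 C incubation over 40 h; viable cells give no appreciable fluorescence.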

Test [2] is described as follows: qHTS RealTime-Glo MT Cell Viability Assay in HEK293 cells - 16 hour (AID 1224872). Further: nearly all actives have a fitted effect of over 50% in size. Further: potency means the concentration at half of the fitted maximal effect. In a few lines: (§2)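 HEK293 cells seeded with NanoLuc/prosubstrate reagent, rested 5 h at 37 C, then dosed and kept at 37 C up to 40 h. Nonlytic real-time luminescence from viable cells read at 0, 8, 16, 24, 32 and 40 h.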
A general note: Quantitative high-throughput screening tests each substance at several concentrations.

The nature of test [3]: qHTS RealTime-Glo MT Cell Viability Assay in HepG2 cells - 8 hour (AID 1224873). Further: nearly all actives have a fitted effect of over 55% in size. In a few lines: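 Real-time viability: cells seeded at 600 per well together with NanoLuc and cell-permeant prosubstrate, compounds added after 5 h incubation. Luminescence tracked at 0, 8, 16, 24, 32 and 40 h of exposure.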
Test [4] can be described thus: qHTS RealTime-Glo MT Cell Viability Assay in HEK293 cells - 40 hour (AID 1224874). Further: nearly all actives have a fitted effect of over 50% in size. Further: potency means the concentration at half of the fitted maximal effect. To be noted: RealTime-Glo luminescence; max response: active compounds read low. The essentials:
(§3)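 Kinetic, non-lysing viability readout. Seed HEK293 (600/well) with reagent, incubate 5 h at 37 C/5% CO2, pin 23 nL compound in DMSO, incubate at 37 C, read luminescence at 0, 8, 16, 24, 32, 40 h.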

A short description of test [5]: A CellTox Green Cytotoxicity Assay to monitor cytotoxicity in HEK293 cells - 24 hour (AID 1224875). Further: nearly all actives have a fitted effect of over 45% in size. Further: potency means the concentration at half of the fitted maximal effect. The essentials: as §1
A short description of test [6]: A CellTox Green Cytotoxicity Assay to monitor cytotoxicity in HepG2 cells - 16 hour (AID 1224876). Further: nearly all actives have a fitted effect of over 45% in size. Further: potency means the concentration at half of the fitted maximal effect. The essentials: (§4)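 Cytotoxicity was tracked as dead-cell DNA fluorescence in HepG2 cells treated with test compounds at 37 C; each time-point value comes from one kinetic series spanning 0, 8, 16, 24, 32 and 40 h.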
Test [7] in a line: qHTS RealTime-Glo MT Cell Viability Assay in HepG2 cells - 32 hour (AID 1224877). Further: nearly all actives have a fitted effect of over 55% in size. The essentials: (§5)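 HepG2 cells (600/well) were dispensed with RealTime-Glo reagents, incubated 5 h at 37 °C, then treated with compounds in DMSO for up to 40 h. Nonlytic NanoLuc luminescence reflecting viable cells was read at each stated time point.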
Test [8] in a line: A CellTox Green Cytotoxicity Assay to monitor cytotoxicity in HepG2 cells - 24 hour (AID 1224878). Further: nearly all actives have a fitted effect of over 45% in size. Further: potency means the concentration at half of the fitted maximal effect. The essentials:
as §4

Test [9] can be described thus: A CellTox Green Cytotoxicity Assay to monitor cytotoxicity in HepG2 cells - 40 hour (AID 1224879). Further: nearly all actives have a fitted effect of over 40% in size. Further: potency means the concentration at half of the fitted maximal effect. In a few lines:
as §4

A short description of test [10]: A CellTox Green Cytotoxicity Assay to monitor cytotoxicity in HEK293 cells - 32 hour (AID 1224881). Further: nearly all actives have a fitted effect of over 40% in size. Further: potency means the concentration at half of the fitted maximal effect. In a few lines: as §1
Test [11] in a line: A CellTox Green Cytotoxicity Assay to monitor cytotoxicity in HepG2 cells - 32 hour (AID 1224883). Further: nearly all actives have a fitted effect of over 50% in size. Further: potency means the concentration at half of the fitted maximal effect. The essentials:
as §4

A short description of test [12]: A CellTox Green Cytotoxicity Assay to monitor cytotoxicity in HEK293 cells - 8 hour (AID 1224884). Further: nearly all actives have a fitted effect of over 35% in size. Further: potency means the concentration at half of the fitted maximal effect. In a few lines:
as §1

Test [13] is described as follows: qHTS RealTime-Glo MT Cell Viability Assay in HepG2 cells - 16 hour (AID 1224885). Further: nearly all actives have a fitted effect of over 50% in size. The essentials:
as §5

Test [14] can be described thus: qHTS RealTime-Glo MT Cell Viability Assay in HEK293 cells - 24 hour (AID 1224886). Further: nearly all actives have a fitted effect of over 50% in size. Further: potency means the concentration at half of the fitted maximal effect. The essentials: as §2
Test [15] in a line: qHTS RealTime-Glo MT Cell Viability Assay in HEK293 cells - 8 hour (AID 1224887). Further: nearly all actives have a fitted effect of over 50% in size. Further: potency means the concentration at half of the fitted maximal effect. The essentials: as §3
The nature of test [16]: A CellTox Green Cytotoxicity Assay to monitor cytotoxicity in HEK293 cells - 16 hour (AID 1224888). Further: nearly all actives have a fitted effect of over 35% in size. Further: potency means the concentration at half of the fitted maximal effect. In a few lines: as §1
Test [17] can be described thus: qHTS RealTime-Glo MT Cell Viability Assay in HepG2 cells - 0 hour (AID 1224889). Further: nearly all actives have a fitted effect of over 50% in size. The essentials:
as §5

The nature of test [18]: A CellTox Green Cytotoxicity Assay to monitor cytotoxicity in HepG2 cells - 8 hour (AID 1224890). Further: nearly all actives have a fitted effect of over 45% in size. Further: potency means the concentration at half of the fitted maximal effect. The essentials:
as §4

Test [19] is described as follows: qHTS RealTime-Glo MT Cell Viability Assay in HEK293 cells - 0 hour (AID 1224880). In a few lines: as §3
The nature of test [20]: A CellTox Green Cytotoxicity Assay to monitor cytotoxicity in HepG2 cells - 0 hour (AID 1224882). Further: nearly all actives have a fitted effect of over 35% in size. Further: potency means the concentration at half of the fitted maximal effect. The essentials: as §4

A number with no mark means an inactive call. Records with an inconclusive call do not appear. Activity calls are given as the source filed them. The call rests on the fitted dose curve; in most records, active means well fitted curve in the direction sought with a large enough effect in the repeat runs; inconclusive means weak or mixed curves; inactive means no such curve, though single readings can be large; an effect the other way counts as inactive or inconclusive.
On the % scale 0 is the no-effect control and ±100 the full control effect.

Turning to `CC(CC=O)c1ccccc1` (centres undefined), the Potency entry in test [1], in test [2], in test [3], in [5], in test [6] and in test [7] was “inactive” each time. For the same molecule, the Potency result in [8], in test [9], in test [10], in test [11], in test [12] and in test [13] was “inactive” each time. For the same molecule, the Potency entry in test [14], in test [15], in [16] and in test [17] was “inactive” each time. Besides, the max response in test [4] is 0.684%.

Take `C=C(C)C(=O)OCC`: the Potency entry in [1], in test [2], in [3], in [5], in test [6] and in test [7] was “inactive” each time. The Potency entry in test [8], in [9], in test [10], in test [11], in test [12] and in [13] was “inactive” each time. Moreover, the Potency entry in [14], in [16], in test [17] and in test [18] was “inactive” in each case. The max response in [4] is 2.67%.

Regarding `Cc1oc(-c2ccccc2)nc1CCOc1cccc2c1ccn2CCC(=O)O`, the Potency entry in test [1], in test [2], in [3], in test [5], in test [6] and in test [7] was “inactive” each time. In addition, the Potency result in test [8], in [9], in test [19], in [10], in test [20] and in test [12] was “inactive” throughout. Moreover, the Potency result in [13], in [14], in [16] and in [18] was “inactive” throughout. The max response in test [4] was -19%.

For the molecule `CN(C)CCOC(c1ccccc1)c1ccc(Br)cc1` (centres undefined), the Potency entry in [1], in test [2], in [3], in test [5], in test [7] and in test [19] was “inactive” in each case. Further, the Potency result in test [10], in test [20], in test [12], in [13], in [14] and in test [15] was “inactive” each time. Also, the Potency entry in test [16], in test [17] and in test [18] was “inactive” each time. The Potency in test [8], in test [9] and in test [11] was 23.9 µM (active) in each case.

With `O=C(O)c1nc(Cl)c(Cl)c(Cl)c1Cl`, the Potency entry in test [1], in [2], in [3], in [5], in [6] and in [7] was “inactive” in each case. In addition, the Potency result in [8], in test [9], in test [10], in test [20], in test [11] and in test [12] was “inactive” each time. Also, the Potency result in test [13], in [15], in test [16], in test [17] and in [18] was “inactive” throughout.

With `CCCCCCCCCCCCCCOS(=O)(=O)O`, the Potency in test [1] was 43.6 µM (active); in test [5], 43.6 µM (active); in [6] it was 34.7 µM (active); in test [8], 34.7 µM (active); in test [9] it was 34.7 µM (active); in test [10], 43.6 µM (active). The Potency was 38.9 µM (active) in [11], 21.9 µM (active) in test [12] and 43.6 µM (active) in test [16]. In addition, the Potency result in [2], in [7], in [19], in [20], in test [13] and in [14] was “inactive” each time. Moreover, the Potency entry in test [15] and in test [17] was “inactive” in each case. In addition, the max response in [4] is -13.8%.

For the molecule `CC[N+](C)(CC)CCOC(=O)C(O)(c1ccccc1)C1CCCCC1` (centres undefined), the Potency entry in test [1], in [2], in test [5], in test [6], in [7] and in test [8] was “inactive” throughout. In addition, the Potency entry in test [9], in test [19], in test [10], in [20], in [11] and in test [12] was “inactive” each time. In addition, the Potency entry in test [13], in test [14], in test [15], in [16], in [17] and in [18] was “inactive” in each case. Besides, in [4], the max response was 6.78%.

On to `CCCCCCCCCc1ccc(OCCOCCO)cc1`, for which the Potency in test [1] is 13 µM (active); in test [2], 1.45 µM (active); in [4], 1.03 µM (active); in [5] it was 14.5 µM (active); in [6], 20.5 µM (active); in test [8] it was 18.3 µM (active). Further, the Potency in [9] is 20.5 µM (active); in test [10], 14.5 µM (active); in [14], 1.3 µM (active); in test [15] it was 3.25 µM (active); in test [16], 14.5 µM (active). Besides, the Potency result in [19], in test [20] and in [17] was “inactive” each time.

`CC(=O)c1cccc([N+](=O)[O-])c1`: the Potency result in [1], in test [2], in [3], in test [5], in [6] and in test [7] was “inactive” each time. The Potency entry in test [8], in [9], in test [19], in test [10], in [20] and in test [11] was “inactive” in each case. Besides, the Potency entry in test [12], in [13], in test [14], in [16], in test [17] and in [18] was “inactive” throughout.

With `CC(=O)c1ccc2c(c1)N(CCCN(C)C)c1ccccc1S2`, the Potency result in test [1], in test [2], in [3], in test [5], in test [6] and in test [7] was “inactive” throughout. The Potency entry in test [8], in test [19], in [10], in [20], in test [12] and in test [13] was “inactive” each time. Further, the Potency entry in [14], in test [15], in test [16] and in [17] was “inactive” in each case.

Turning to `CCN(CC)c1ccc2c(-c3ccccc3C(=O)O)c3ccc(=[N+](CC)CC)cc-3oc2c1`, the Potency in test [1] is 24.5 µM (active); in test [2], 34.7 µM (active); in [4] it was 24.5 µM (active); in test [5] it was 24.5 µM (active); in [6], 24.5 µM (active); in test [8], 21.9 µM (active). Moreover, the Potency was 24.5 µM (active) in test [9]; 24.5 µM (active) in [10]; 21.9 µM (active) in test [20]; 24.5 µM (active) in test [11]; 24.5 µM (active) in test [12]; 24.5 µM (active) in [14]. For the same molecule, the Potency in test [16] and in [18] was 24.5 µM (active) each time. Besides, the Potency result in test [19] is “inactive”.

On to `OC(C#CCN1CCCC1)(c1ccccc1)c1ccccc1`, for which the Potency result in [1], in test [2], in test [3], in [5], in test [6] and in [7] was “inactive” throughout. For the same molecule, the Potency entry in [8], in test [9], in test [19], in test [10], in test [11] and in test [12] was “inactive” throughout. The Potency result in test [13], in test [14], in test [16] and in test [17] was “inactive” each time.

Regarding `COc1ccc(C)cc1[N+](=O)[O-]`, the Potency result in test [1], in [2], in test [5], in [6], in test [7] and in [8] was “inactive” each time. The Potency entry in [9], in test [10], in [20], in [11], in [12] and in test [13] was “inactive” each time. The Potency entry in [14], in test [15], in [16], in test [17] and in test [18] was “inactive” each time. Besides, the max response in [4] was -4.46%.

`O=C(O)C1(C(=O)O)CCC1.[NH2-].[NH2-].[Pt+2]`: the Potency result in [1], in test [2], in test [5], in [6], in test [7] and in [8] was “inactive” in each case. In addition, the Potency entry in test [9], in test [19], in [10], in [20], in test [11] and in test [12] was “inactive” in each case. For the same molecule, the Potency entry in [13], in [14], in test [15], in [16], in test [17] and in test [18] was “inactive” each time. For the same molecule, in [4], the max response is -1.65%.
